Out of some 69,000 compounds screened, about 8,600 (12%) showed an effect of 50% or more. The full list was thinned out, with strong results kept by preference.
tested on: Plasmodium berghei; assay: Screen against P. berghei liver stage (PbLuc), transformed with Luciferase, at 10uM; format: functional, HepG2; conditions: tested at 10 uM

| Structure (SMILES) | INHIBITION [%] |
| --- | --- |
| Cc1nc2c(cc1C(=O)O)CCN(Cc1ccsc1)CC2 | 20.4 |
| O=C(CCC1CCCN(C(=O)CCc2ccc(F)c(F)c2)C1)NC1CC1 (configuration not stated) | 75.4 |
| CC(C)Oc1ccc(CN2CCN3CCN(C)CC3C2)cc1CO (configuration not stated) | -6.97 |
| O=C(COCC(F)(F)F)N1CCCC(n2cccn2)C1 (configuration not stated) | 39.5 |
| O=C(NC1CCC1)[C@@H]1C[C@@H]2CCN(CCc3ccccc3)C[C@H]2O1 | 81.2 |
| COc1cc(N2CCCC3(CCN(c4cncnc4)C3=O)C2)ncn1 (configuration not stated) | 53 |
| COc1ccc(NC(=O)N2CCCC2c2ccco2)c(OC)c1 (configuration not stated) | 41.5 |
| COCC(=O)N1CC(c2ccnc(Nc3ccc(C)cn3)n2)C1 | 6.32 |
| CCc1c(C(=O)N2CCC(CC(N)=O)CC2)cnn1C(C)(C)C | 47.1 |
| O=C(CC1NC(N2CCc3ccccc3C2)=NC1=O)Nc1ccccc1 (configuration not stated) | 19.3 |
| Cc1noc(C)c1CN1C(=O)[C@@H]2CC[C@H]1CN(Cc1cccc(O)c1)C2 | -77.6 |
| Cn1cnnc1C1CCCN(C(=O)COc2ccccc2Cl)C1 (configuration not stated) | -37.7 |
| Cc1nccn1-c1ccc(CN2CC3C[C@@H](O)CN3C[C@@H]2C)cc1 (some centres not stated) | -44.8 |
| Cc1ccc(CN2C(=O)OCC2CO)c2ccccc12 (configuration not stated) | 40.3 |
| CSC(C)C(=O)N1CCCN(Cc2cnn(C(C)C)c2)CC1 (configuration not stated) | -19.9 |
| CN(c1ccc(Cl)c(C(=O)NCCCN2CCOCC2)c1)S(C)(=O)=O | 63.3 |
| Cc1csc(N2CCCN(C(=O)Cc3cccs3)CC2)n1 | 14.4 |
| COc1cc(CNCC(O)c2cccc(F)c2)cc2c1OCO2 (configuration not stated) | 44.1 |
| O=C(COc1coc(CN2CCCC2)cc1=O)Nc1cc(Cl)ccc1Cl | -12.5 |
| CCc1noc(CNCCn2cc(C)cn2)n1 | -9.37 |
| O=C(CCNC(=O)C1CCCC1)NCc1ccccc1Cn1ccnc1 | 7.27 |
| Cc1ccc(CN2CC[C@H]3CO[C@H](CN(C)C)[C@H]3C2)o1 | 53.9 |
| CC(C)=CCN1C(=O)[C@@H]2CC[C@H]1CN(c1ncccc1C(N)=O)C2 | 49.7 |
| N#CC1(NC(=O)CN2CCC(c3ccnn3CCO)CC2)CCCC1 | 37.9 |
| CNC(=O)C1CN(C(=O)Cc2ccc(OC)cc2)Cc2cn(C)nc21 (configuration not stated) | -6.51 |
| CCNc1ccnc(NCc2cn3nc(C)sc3n2)n1 | -49.3 |

| Structure (SMILES) | INHIBITION [%] |
| --- | --- |
| COc1ccc(C[C@H]2CN(C(=O)c3cc(C)no3)CC[C@H]2OC)cc1 | -22.1 |
| CCc1cc(N[C@H]2CCC[C@H]2CO)n2nc(C)c(C)c2n1 | 16.3 |
| CNS(=O)(=O)c1cccc(C(C)NCc2ccc(C)c(C)c2)c1 (configuration not stated) | 62.8 |
| O=C(c1ccc(Br)o1)N1CCCC(n2cncn2)C1 (configuration not stated) | 11.8 |
| CCC(CN1CCCCC1)NC(=O)C1(c2cccc(F)c2)CC1 (configuration not stated) | 28.7 |
| CC(C)c1csc(C2CCCN(C(=O)c3ccc(=O)n(C)c3)C2)n1 (configuration not stated) | 52.6 |
| COC(=O)c1ccc(C(=O)NCC2(O)CCOCC2)cc1 | 36.3 |
| COc1cccc(NC(=O)NCC2CCCN(C3CCOCC3)C2)c1 (configuration not stated) | 58.8 |
| O=C1CN(c2ccc(CNC(=O)Nc3nnc(C4CC4)s3)cc2)CCN1 | 59.6 |
| CCOC(=O)CCCc1ccc2c(c1)CC(=O)N2 | 3.4 |
| Cc1cc(F)ccc1NS(=O)(=O)c1cc2c(c(C(=O)O)c1)OCCO2 | 25.1 |
| CCOC(=O)NCCC(=O)NCc1ccnc(Oc2ccc(F)cc2)c1 | 21.5 |
| CCOCC(=O)NCCc1nc(C)cc(C(F)(F)F)n1 | 20.4 |
| O=C(NCc1cccnc1N1CCCCC1)c1ccc2cc[nH]c2c1 | 2.7 |
| C[C@@H]1C[C@H](C(F)(F)F)n2nc(C3CCN(C(=O)C(C)(C)C)CC3)cc2N1 | 8.72 |
| CCc1n[nH]c(C(=O)N2CCCC3(CN(C)C(=O)O3)C2)c1C (configuration not stated) | 45.2 |
| O=C(CCc1cscn1)N1CCCC(n2cncn2)C1 (configuration not stated) | 31.8 |
| Cc1ncc(CNC2CCc3nc(C(C)C)nn3C2)s1 (configuration not stated) | 24.7 |
| CCn1nnc2c1CCN(S(C)(=O)=O)C2COCc1ccccc1 (configuration not stated) | -3.51 |
| O=C(CCOc1cccc(Cl)c1)N1CCN(c2cnccn2)CC1 | -8.11 |
| CC1CCN(CCNC(=O)Nc2ccc(F)cc2Cl)CC1 | 56.4 |
| CCCNC(=O)c1c(-n2cnnn2)sc2c1CCC2 | 26.1 |
| Cc1cc(CN2CCC3(CC2)C(=O)NCCN3CC2CC2)oc1C | 42.7 |
| CCc1nc(CN2CCCC2c2c(C)nn(C)c2OC)no1 (configuration not stated) | 33.8 |
| Fc1cccc2[nH]c(CN3CCn4c(nnc4C4CC4)C3)nc12 | -33.5 |
| Cc1cc(C(=O)N2CC[C@@H](N(C)C)[C@@H]2Cc2ccccc2)no1 | -2.35 |

— ChEMBL document CHEMBL4513216, “Probing the Open Global Health Chemical Diversity Library for Multistage-Active Starting Points for Next-Generation Antimalarials” (ACS Infect Dis, 2020)
